In PubChem BioAssay (NCI):
The panel holds about 83,000 compounds, 20% with a hit somewhere; the sample as a whole holds those more often.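 Values shown are percent growth following 48 h exposure of cells in 96-well plates to a single concentration of compound; below 10 was considered active.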 Unmarked numbers belong to inactive results. Calls of active or inactive are those of the source.

Tested on: HCT-116 colon
Assay: NCI-60 one-dose screen, 48 h (100 = growth as untreated, 0 = no growth, -100 = all killed)
Details: 10 µM unless noted
Description: Growth inhibition of the HCT-116 human tumor cell line is measured as a screen for anti-cancer activity. Cells are grown in 96 well plates and exposed to the test compound for 48 hours. Compounds are tested at a single concentration, which is 10^-5 M for most compounds. The reported endpoint is percent growth (GI% or GIPRCNT), where numbers from 0 - 100% represent growth inhibition, and numbers from -100% - 0 represent cell death. For example, a value of 40 represents 60% growth inhibition. A value of 0 means no net growth occurred over the course of the experiment. A value of -40 indicates 40% of cells at the beginning of the experiment died by the end of the experiment. A value of -100 means all cells are dead at the end of the experiment.
NCI-60 Human Tumor Cell Lines Screen was performed using the standard one-dose NCI protocol, which is described in more detail at https://dtp.cancer.gov/discovery_development/nci-60/default.htm.
Compounds with GIPRCNT values below 10 were considered active. Activity score was based on GIPRCNT using the following formula: […]
Score is 0 for GIPRCNT values of 100 or above, 50 for GIPRCNT values of 0, and 100 for GIPRCNT values of -100.

SMILES	growth
N#CC1C(C#N)C2c3ccccc3C=CN2C1C(=O)c1ccc(Br)cc1 (stereo not given)	87.7%
CCOC(=O)Oc1c(OC)cc(C(=O)c2ccc(OC)c(OC(=O)CCl)c2OC)cc1OC	11.4%
O=C(O)c1ccc(-c2nn(-c3ccc(C(F)(F)F)cc3)cc2CNc2ccc(Oc3ccccc3)cc2)cc1	60.8%
O=Cc1ccc(-c2cn3ccnc3c(-c3ccc4ncn(Cc5ccccc5)c4c3)n2)cc1	7.44% (active)
Cc1cc2nc3c4cc(C=O)ccc4n(CCN(C)C)c3nc2cc1C	10.2%
CCCOC(=O)N[C@H]1CCc2cc(OC)c(OC)c(OC)c2-c2ccc(SC)c(=O)cc21	7.65% (active)
CCCCCCCCOc1ccc(/C=N/Nc2cc(C)nc3ccc(Br)cc23)cc1	6.51% (active)
O=C(Nc1ccccc1)Nc1ccc2cc3ccc(NC(=O)Nc4ccccc4)cc3nc2c1	-57.1% (active)
COc1ccc2[nH]c(=O)c(CN3CCN(c4nccc(-c5ccc(Cl)cc5)n4)CC3)cc2c1	86.4%
CCOc1ccc(/C=N/Nc2cc(C)nc3ccc(Br)cc23)cc1	36.6%
O=C(/C=C/c1ccc[nH]1)c1ccc(-n2ccc(C(F)(F)F)n2)c(F)c1	85.6%
CCCCCCNC(=O)Nc1ccc2cc3ccc(NC(=O)NCCCCCC)cc3nc2c1	-18.9% (active)
CC1(C)CC[C@]2(C(=O)O)CC[C@]3(C)C(=CC[C@@H]4[C@@]5(C)Cc6c([nH]c7ccccc67)C(C)(C)[C@@H]5CC[C@]43C)[C@@H]2C1	8.26% (active)
O=C(Nc1ccccc1C(=O)N/N=C(\c1ccccc1)c1ccccn1)c1ccc(F)cc1	17%
COc1cc2oc(-c3cccc(C(=O)Nc4ccccc4)c3)cc(=O)c2c(O)c1OC	46.3%
CCc1ccc(CNc2ccc(N3CCOCC3)c(C(=O)O)c2)cc1	86.1%
Cc1ccc(S(=O)(=O)NNC(=O)/C(=C\c2ccc(Cl)cc2)c2nc3ccccc3s2)cc1	84.3%
Cc1cc2cc3ccc(N(C)C)cc3nc2cc1N	-20% (active)
Cc1ccc(-n2nc3c(c(C#N)c2=O)CC(c2ccccc2[N+](=O)[O-])C([N+](=O)[O-])=C3O)cc1 (stereo not given)	86.9%
CCc1c(Cl)nc(N)nc1Nc1ccc(C)c(C)c1	76%

SMILES	growth
Nc1nc(Nc2ccccc2SSc2ccccc2Nc2nc(N)nc(-c3cccs3)n2)nc(-c2ccsc2)n1	84.9%
CNCCn1c(=O)c2cc(OC)c(OC)cc2c2ccc3cc4c(cc3c21)OCO4	2.87% (active)
N#C/C(=C\c1ccc(C(F)(F)F)cc1)c1cc2ccccc2[nH]1	94.9%
CCC(CC)NCC(C)(C)O	103%
CCN(CC)c1ccc(/C=N/NC(=O)CSc2nc3ccccc3c(=O)n2Cc2ccc(S(N)(=O)=O)cc2)c(O)c1	21.5%
COc1cc(/C=N/NC(=O)c2cnn3c2NC(c2ccccc2)C3)ccc1OCc1ccccc1 (stereo not given)	-15.1% (active)
CCNc1nc2ccc(Nc3ccnc4cc(Cl)ccc34)cc2[nH]1	17.3%
C#CCNC(=O)[C@H](Cc1ccccc1)NC(=O)[C@]12CC[C@@H](C(=C)C)[C@@H]1[C@H]1CC[C@@H]3[C@@]4(C)CCC(=O)C(C)(C)[C@@H]4CC[C@@]3(C)[C@]1(C)CC2	35.3%
COC(=O)CNC(=O)[C@]12CCC(C)(C)C[C@H]1C1=CC[C@@H]3[C@@]4(C)Cc5c([nH]c6ccccc56)C(C)(C)[C@@H]4CC[C@@]3(C)[C@]1(C)CC2	95%
Cn1ccnc1C(=O)/C=C/c1ccc(CC(=O)Nc2ccc(Cl)cc2)cc1	7.88% (active)
COc1cc(/C(C)=C(\c2ccc(Cl)cc2)c2ccc(OCCN3CCCC3)cc2)ccc1F	39.2%
CCCCCCCCCCCCCCCC[N+]1(C)CCN(SN2CC[N+](C)(CCCCCCCCCCCCCCCC)CC2)CC1	31.6%
Cn1c(-c2c(N)n(CCCN3CCOCC3)c3nc(C#N)c(C#N)nc23)nc2ccccc21	22.7%
COc1ccc2[nH]c(O)c(/C=c3/cc4c(c(-c5ccc(F)cc5)n3)=Nc3ccccc3-4)c2c1	27.9%
CC(Sc1nc2sc3c(c2c(=O)n1-c1ccc(Cl)cc1)CCCC3)C(=O)Nc1nc(-c2ccc(Br)cc2)cs1 (stereo not given)	93.4%
COc1cc(C=O)ccc1OC1OC(COC(C)=O)C(OC(C)=O)C(OC(C)=O)C1OC(C)=O (stereo not given)	100%
CCOC(=O)CSc1nc2ccccc2c(=O)n1Cc1ccc(S(N)(=O)=O)cc1	102%
c1ccc2c(-c3c[nH]c4ccccc34)c3c(cc2c1)[nH]c1ccccc13	46.9%
COc1cc(-c2cc(-c3ccc(N(C)C)cc3)nc(N3CCOCC3)c2C#N)cc(OC)c1OC	12.3%
CCC(=O)Oc1ccc(/C(=C(\C)c2ccccc2)c2ccc(OCCN3CCCCC3)cc2)cc1	60.9%
